These results are taken from PubChem BioAssay (Tox21).

Unmarked numbers belong to inactive results. Records with an inconclusive call do not appear. Active and inactive are the calls of the source. Unless noted, calls follow the shape of the dose curve; as a rule, active = well fitted curve in the direction sought with a large enough effect in the repeat runs; inconclusive = weak or mixed curves; inactive = no such curve, though single readings can be large; an effect the other way counts as inactive or inconclusive.

A short description of assay [1]: A CellTox Green Cytotoxicity Assay to monitor cytotoxicity in HEK293 cells - 32 hour (AID 1224881). Also: nearly all actives have a fitted effect of over 40% in size. Also: potency is read from the fitted curve at half-maximal effect. The method, boiled down:
(§1)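 Nonlytic real-time cytotoxicity: HEK293 + CellTox Green reagent plated, 5 h preincubation, pintool compound addition (23 nL in DMSO), 37 C for 40 h, fluorescence measured at successive time points.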

Assay [2] can be described thus: A CellTox Green Cytotoxicity Assay to monitor cytotoxicity in HepG2 cells - 0 hour (AID 1224882). Also: nearly all actives have a fitted effect of over 35% in size. The method in brief:
(§2)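 Read-out is fluorescence of a cyanine dye excluded from live cells that stains DNA of dead HepG2 cells, with signal proportional to cytotoxicity. Plates were read at 0, 8, 16, 24, 32 and 40 h after compound addition.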

Assay [3] can be described thus: A CellTox Green Cytotoxicity Assay to monitor cytotoxicity in HepG2 cells - 32 hour (AID 1224883). Also: nearly all actives have a fitted effect of over 50% in size. Also: potency is read from the fitted curve at half-maximal effect. The method, boiled down:
as §2

The nature of assay [4]: qHTS RealTime-Glo MT Cell Viability Assay in HepG2 cells - 16 hour (AID 1224885). Also: nearly all actives have a fitted effect of over 50% in size. The method, boiled down:
(§3)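 Viability was tracked continuously by NanoLuc luminescence from prosubstrate reduced by living HepG2 cells, at successive time points over 40 h of compound exposure. Cells with reagent were preincubated 5 h at 37 °C before compound addition.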

Assay [5] is described as follows: qHTS RealTime-Glo MT Cell Viability Assay in HEK293 cells - 24 hour (AID 1224886). Also: top concentration of the series differs between compounds; nearly all actives have a fitted effect of over 50% in size. The method, boiled down:
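Viability tracked continuously by luminescence as live cells reduce a prosubstrate for NanoLuc; HEK293 cells preincubated 5 h, compound-treated at 37 C, and read at 0, 8, 16, 24, 32 and 40 h.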

The nature of assay [6]: qHTS RealTime-Glo MT Cell Viability Assay in HEK293 cells - 8 hour (AID 1224887). Also: top concentration of the series differs between compounds; nearly all actives have a fitted effect of over 50% in size. The method in brief: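 Cells were seeded together with NanoLuc luciferase and a prosubstrate that viable cells reduce to a luciferase substrate. After a 5 h incubation at 37 C/5% CO2, compounds were added and luminescence was measured repeatedly during 40 h of treatment.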
Assay [7] can be described thus: A CellTox Green Cytotoxicity Assay to monitor cytotoxicity in HEK293 cells - 16 hour (AID 1224888). Also: nearly all actives have a fitted effect of over 35% in size. Also: potency is read from the fitted curve at half-maximal effect. The method in brief: as §1
Assay [8] is described as follows: qHTS RealTime-Glo MT Cell Viability Assay in HepG2 cells - 0 hour (AID 1224889). Also: nearly all actives have a fitted effect of over 50% in size. The method in brief:
as §3

Assay [9] is described as follows: A CellTox Green Cytotoxicity Assay to monitor cytotoxicity in HepG2 cells - 8 hour (AID 1224890). Also: nearly all actives have a fitted effect of over 45% in size. Also: potency is read from the fitted curve at half-maximal effect. The method, boiled down: as §2
A short description of assay [10]: qHTS assay to identify small molecule antagonists of the estrogen receptor alpha (ER-alpha) signaling pathway using the BG1 cell line in the presence of 0.1 nM 17-beta-estradiol - cell viability counter screen (AID 1259241). Also: nearly all actives have a fitted effect of over 40% in size. The method in brief:
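Live-cell protease activity (CellTiter-Fluor fluorescence, 30 min) was read in the same wells after VM7Luc4E2 cells had been exposed to compounds with 0.1 nM 17beta-estradiol for 22 hr at 37C.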

A short description of assay [11]: qHTS assay to identify small molecule antagonists of the androgen receptor (AR) signaling pathway using the MDA cell line in the presence of 0.5 nM R1881 - cell viability counter screen (AID 1259242). Also: nearly all actives have a fitted effect of over 45% in size. The method, boiled down: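 Counter screen for cytotoxicity run in the same wells as the AR antagonist reporter screen: MDA-kb2 cells were treated 16 hr with test compounds and 0.5 nM R1881, then live-cell protease activity was measured by fluorescence.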

Assay [12] addresses Estrogen receptor (Homo sapiens) (UniProt P03372). Put plainly: qHTS assay to identify small molecule antagonists of the estrogen receptor alpha (ER-alpha) signaling pathway using the BG1 cell line in the presence of 0.1 nM 17-beta-estradiol (AID 1259244). Also: nearly all actives have a fitted effect of over 50% in size. The method in brief:
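Cells: VM7Luc4E2, endogenous ER-alpha, 4x ERE-luc stable. Pre-culture 5 d, phenol red-free, charcoal-stripped FBS. Plated 24 h, compound + E2 0.1 nM final, 22 h 37C/5% CO2. Readout ONE-Glo luminescence.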

A short description of assay [13]: qHTS assay to identify small molecule phospholipidosis (PLD) inducers (AID 1259344; active = well fitted curve in the direction sought with a large enough effect; an effect the other way counts as inactive or inconclusive). The method, boiled down:
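Fluorescent phospholipid staining (LipidTOX Red) measured by automated microscopy in fixed HepG2 cells after 24 h treatment; nuclei counterstained with Hoechst 33342; amiodarone as reference inducer.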

A short description of assay [14]: qHTS assay to identify small molecule HDAC inhibitors (AID 1259364). Also: top concentration of the series differs between compounds; nearly all actives have a fitted effect of over 45% in size. The method, boiled down: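 Luminescence from a cell-permeant luminogenic class I/II HDAC substrate reports endogenous deacetylase activity in intact HCT-116 cells treated with compounds for 2 h.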
A short description of assay [15]: qHTS assay to identify small molecule HDAC inhibitors - cell viability counter screen (AID 1259365). The method, boiled down:
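HCT-116 (wild type), 1,500 cells/well, overnight 37C/5% CO2; compound in DMSO 2hr; CellTiter-Glo 30min RT; luminescence read.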

A short description of assay [16]: qHTS assay to identify small molecule agonists of the sonic hedgehog signaling (Shh) pathway - cell viability counter screen (AID 1259366). Also: nearly all actives have a fitted effect of over 50% in size. The method in brief: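 CellTiter-Fluor fluorescence read-out, 1 hr at 37C, added after 23hr compound exposure. Cells: 3T3 Gli1-Luc, an NIH/3T3 clone with stably integrated Gli1-Luc reporter, plated 4hr before compound.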
Assay [17] in a line: qHTS assay to identify small molecule antagonists of the sonic hedgehog signaling (Shh) pathway - cell viability counter screen (AID 1259367). Also: nearly all actives have a fitted effect of over 55% in size. The method in brief: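 Using CellTiter-Fluor, viability of Gli1-Luc reporter 3T3 cells is read by fluorescence in the wells used for the Shh luciferase assay. Treatment lasts 23 hr with conditioned medium, then reagent 1 hr at 37C.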

Assay [18] in a line: qHTS assay to identify small molecule agonists of the sonic hedgehog signaling (Shh) pathway (AID 1259368; calls by dose curve;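 also: NIH/3T3-derived 3T3Gli1-Luc cells carrying a stable Gli1-driven firefly luciferase reporter; series mostly up to about 92 µM; nearly all actives have a fitted effect of over 15% in size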). The method in brief:
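3T3Gli1-Luc (NIH/3T3 clone, stable Gli1-Luc); 4 hr pre-incubation, then cpd in DMSO 24 hr, 37 C/5% CO2; luciferase reagent 30 min RT; luminescence.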

The nature of assay [19]: A CellTox Green Cytotoxicity Assay to monitor cytotoxicity in HEK293 cells - 8 hour (AID 1224884). Also: nearly all actives have a fitted effect of over 35% in size. Also: potency is read from the fitted curve at half-maximal effect. The method, boiled down: as §1
In assay [20] the target is Androgen receptor (Homo sapiens) (UniProt P10275). Nature of the assay: qHTS assay to identify small molecule antagonists of the androgen receptor (AR) signaling pathway using the MDA cell line in the presence of 0.5 nM R1881 (AID 1259243). Also: nearly all actives have a fitted effect of over 50% in size. The method, boiled down:
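Luciferase luminescence is the read-out: compounds are tested for suppressing 0.5 nM R1881-driven MMTV reporter activity in MDA-kb2 cells after 16 hr at 37C.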

Sequence of Estrogen receptor (Homo sapiens) (P03372 whole entry, looked up): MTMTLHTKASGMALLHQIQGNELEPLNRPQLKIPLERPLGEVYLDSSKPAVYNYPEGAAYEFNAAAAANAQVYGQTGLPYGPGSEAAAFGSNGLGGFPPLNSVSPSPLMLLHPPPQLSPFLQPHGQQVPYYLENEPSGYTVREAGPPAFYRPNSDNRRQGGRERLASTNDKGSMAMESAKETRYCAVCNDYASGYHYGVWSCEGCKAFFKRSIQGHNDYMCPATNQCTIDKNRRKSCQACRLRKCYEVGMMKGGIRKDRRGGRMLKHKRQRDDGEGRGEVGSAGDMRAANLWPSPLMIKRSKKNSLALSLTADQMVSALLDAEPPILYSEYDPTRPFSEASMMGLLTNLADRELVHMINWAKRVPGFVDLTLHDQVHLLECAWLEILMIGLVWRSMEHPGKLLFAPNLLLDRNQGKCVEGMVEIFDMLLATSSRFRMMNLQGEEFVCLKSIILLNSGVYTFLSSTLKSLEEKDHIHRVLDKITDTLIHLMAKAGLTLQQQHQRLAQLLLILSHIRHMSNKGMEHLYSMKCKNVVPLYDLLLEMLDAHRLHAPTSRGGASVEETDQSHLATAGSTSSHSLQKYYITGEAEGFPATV
Sequence of Androgen receptor (Homo sapiens) (P10275 whole entry, looked up): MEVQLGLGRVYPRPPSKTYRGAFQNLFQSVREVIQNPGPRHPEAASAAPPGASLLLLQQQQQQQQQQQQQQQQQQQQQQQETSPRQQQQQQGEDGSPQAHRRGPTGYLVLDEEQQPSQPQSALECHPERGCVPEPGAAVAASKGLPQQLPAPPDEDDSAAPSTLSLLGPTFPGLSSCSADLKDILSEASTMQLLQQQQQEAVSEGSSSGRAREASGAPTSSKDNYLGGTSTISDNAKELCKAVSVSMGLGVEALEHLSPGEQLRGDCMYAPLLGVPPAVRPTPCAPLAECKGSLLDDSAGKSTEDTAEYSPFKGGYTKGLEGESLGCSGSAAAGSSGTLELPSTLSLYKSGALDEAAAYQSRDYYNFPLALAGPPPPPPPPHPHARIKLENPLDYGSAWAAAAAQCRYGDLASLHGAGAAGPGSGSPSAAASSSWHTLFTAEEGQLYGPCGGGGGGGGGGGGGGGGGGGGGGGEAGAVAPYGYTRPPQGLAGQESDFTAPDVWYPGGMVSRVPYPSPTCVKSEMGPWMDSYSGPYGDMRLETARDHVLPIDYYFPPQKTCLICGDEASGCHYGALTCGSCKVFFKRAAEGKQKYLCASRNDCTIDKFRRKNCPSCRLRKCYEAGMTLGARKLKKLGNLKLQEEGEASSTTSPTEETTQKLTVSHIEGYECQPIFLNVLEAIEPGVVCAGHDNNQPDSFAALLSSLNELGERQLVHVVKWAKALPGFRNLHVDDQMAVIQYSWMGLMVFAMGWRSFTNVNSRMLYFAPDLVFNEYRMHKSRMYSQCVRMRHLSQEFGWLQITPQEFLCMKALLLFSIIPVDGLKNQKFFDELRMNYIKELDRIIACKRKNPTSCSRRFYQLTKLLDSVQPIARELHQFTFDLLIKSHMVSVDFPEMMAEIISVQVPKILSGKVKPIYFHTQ

Consider `N[C@@H](Cc1ccc(Oc2cc(I)c(O)c(I)c2)c(I)c1)C(=O)O`, for which the Potency result in assay [1], in assay [3], in [4], in [5], in assay [6] and in assay [7] was “inactive” throughout. Further, the Potency result in assay [9], in assay [11], in assay [12], in assay [13], in assay [14] and in assay [16] was “inactive” each time. For the same molecule, the Potency result in assay [17] is “inactive”. Also, the call in assay [2], in [8], in assay [10], in [15] and in assay [18] was inactive.
As for `O=C(Cl)CCl`, the Potency entry in assay [1], in assay [3], in assay [19], in assay [5], in assay [6] and in assay [7] was “inactive” in each case. The Potency result in assay [9], in [11], in assay [12], in [14], in [16] and in assay [17] was “inactive” in each case. Besides, the result in assay [2], in assay [8], in [10], in [15] and in [18] was inactive.
Take `COC(=O)[C@@H](N)CCCN/C(N)=N/[N+](=O)[O-]`: the Potency result in [1], in assay [3], in [19], in [5], in assay [7] and in assay [9] was “inactive” throughout. In addition, the Potency entry in assay [11], in assay [13], in [14], in assay [16] and in assay [17] was “inactive” throughout. The result in [2], in [8], in assay [10], in [15] and in assay [18] was inactive.
With `CCCN1CCC[C@@H]2Cc3nc(N)ncc3C[C@H]21`, the Potency was 16.9 µM (active) in assay [1]; 21.3 µM (active) in [3]; 19 µM (active) in [19]; 19 µM (active) in [7]; 23.9 µM (active) in assay [9]. The Potency entry in [4], in [5], in [6], in assay [11], in [12] and in assay [14] was “inactive” in each case. Further, the Potency result in assay [16] and in assay [17] was “inactive” throughout. The result in [8], in [10], in assay [15] and in assay [18] was inactive.
On to `C[C@@H](N)[C@@H](O)c1ccccc1`, for which the Potency result in assay [1], in assay [3], in assay [19], in assay [4], in assay [5] and in [6] was “inactive” each time. Moreover, the Potency entry in assay [7], in assay [9], in assay [11], in assay [14], in assay [16] and in [17] was “inactive” throughout. Moreover, the result in assay [8], in [10], in assay [15] and in [18] was inactive.
Take `CCCOc1nn(C(=O)NS(=O)(=O)c2ccccc2C(=O)OC)c(=O)n1C`: the Potency entry in assay [1], in [3], in [19], in [4], in assay [5] and in [6] was “inactive” in each case. Besides, the Potency entry in assay [7], in assay [9], in assay [11], in [20], in assay [14] and in assay [16] was “inactive” each time. In addition, the Potency entry in assay [17] was “inactive”. Moreover, the molecule was classed as inactive in [8], in [10] and in assay [15].
As for `CNC(=O)Oc1ccccc1C(C)C`, the Potency entry in assay [1], in assay [3], in assay [4], in assay [5], in assay [6] and in assay [9] was “inactive” in each case. Moreover, the Potency result in [11], in assay [20], in assay [12], in [14], in assay [16] and in assay [17] was “inactive” throughout. Further, the molecule was classed as inactive in assay [2], in assay [8], in assay [10], in assay [15] and in assay [18].
Turning to `N=C(N)[Se]`, the Potency entry in assay [1], in assay [3], in assay [4], in [5], in [9] and in assay [11] was “inactive” in each case. Moreover, the Potency result in [12], in [14], in [16] and in assay [17] was “inactive” throughout. Moreover, the result in [2], in assay [8], in [10], in assay [15] and in assay [18] was inactive.
As for `C1CN2CCC1CC2`, the Potency entry in [1], in assay [3], in assay [4], in assay [5], in assay [7] and in [9] was “inactive” throughout. Further, the Potency result in [11], in assay [12], in [14], in [16] and in assay [17] was “inactive” throughout. The molecule was called inactive in [2], in [8], in assay [10], in assay [15] and in [18].
